The record followed here is the supplement of paper PMC11732987, “Enantioselective OTUD7B fragment discovery through chemoproteomics screening and high-throughput optimisation” (Communications Chemistry, 2025).

For one experiment, the target named is T1, USP38 (UniProt Q8NB14).
T1 sequence (whole entry): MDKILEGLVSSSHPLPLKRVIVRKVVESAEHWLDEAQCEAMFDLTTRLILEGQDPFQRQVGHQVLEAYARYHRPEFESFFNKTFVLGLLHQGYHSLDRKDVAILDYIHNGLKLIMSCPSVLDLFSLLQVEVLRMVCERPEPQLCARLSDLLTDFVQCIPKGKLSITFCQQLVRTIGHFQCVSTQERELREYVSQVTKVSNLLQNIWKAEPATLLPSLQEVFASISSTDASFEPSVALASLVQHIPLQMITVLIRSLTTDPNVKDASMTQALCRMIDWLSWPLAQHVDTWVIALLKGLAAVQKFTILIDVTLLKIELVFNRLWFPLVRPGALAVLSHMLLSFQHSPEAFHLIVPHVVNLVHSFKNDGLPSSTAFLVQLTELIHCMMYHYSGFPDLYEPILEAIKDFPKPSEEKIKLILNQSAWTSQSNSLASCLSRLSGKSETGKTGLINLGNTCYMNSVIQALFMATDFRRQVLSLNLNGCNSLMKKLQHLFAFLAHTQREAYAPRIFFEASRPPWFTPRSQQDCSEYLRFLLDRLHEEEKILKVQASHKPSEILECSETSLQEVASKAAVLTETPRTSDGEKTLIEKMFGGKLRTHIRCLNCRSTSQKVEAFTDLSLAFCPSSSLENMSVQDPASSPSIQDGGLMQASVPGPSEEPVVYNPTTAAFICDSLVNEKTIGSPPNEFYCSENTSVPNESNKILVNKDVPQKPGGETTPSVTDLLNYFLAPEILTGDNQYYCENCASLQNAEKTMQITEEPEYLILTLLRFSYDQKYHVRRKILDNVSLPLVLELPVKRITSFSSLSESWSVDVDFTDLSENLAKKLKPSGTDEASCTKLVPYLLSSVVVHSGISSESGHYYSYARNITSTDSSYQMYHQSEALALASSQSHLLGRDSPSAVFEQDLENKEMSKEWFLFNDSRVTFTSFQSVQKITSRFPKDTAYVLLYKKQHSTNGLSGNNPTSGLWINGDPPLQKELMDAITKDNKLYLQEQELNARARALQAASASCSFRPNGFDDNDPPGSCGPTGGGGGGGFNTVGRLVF
Nature of the experiment: log2 ratio of Biotin-Ahx-Ub-VS probe labelling (compound/DMSO); higher = less target engagement, active = hit call of the paper (q ≤ 0.05, log2 ratio ≤ -1). The following applies: treatment time: 3 h. Put shortly: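 Values are average ratios of compound to vehicle from an unpaired t-test, limited to proteins with at least two unique peptides. HEK293T lysate (495 µg per sample, in Tris/CHAPS/IGEPAL buffer with protease inhibitors) was exposed in triplicate to a concentration series of compound or to vehicle for 3 h, then to Biotin-Ahx-Ub-VS at 0.5 µM final for 1 h. Labelled deubiquitinases were enriched on NeutrAvidin, digested with LysC and trypsin, and analysed by diaPASEF LC-MS/MS. Ratios are given on a log2 scale from Spectronaut label-free protein quantities normalised to the global median.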

A further experiment has as its target T2, ALG13 (UniProt Q9NP73).
T2 sequence (whole entry): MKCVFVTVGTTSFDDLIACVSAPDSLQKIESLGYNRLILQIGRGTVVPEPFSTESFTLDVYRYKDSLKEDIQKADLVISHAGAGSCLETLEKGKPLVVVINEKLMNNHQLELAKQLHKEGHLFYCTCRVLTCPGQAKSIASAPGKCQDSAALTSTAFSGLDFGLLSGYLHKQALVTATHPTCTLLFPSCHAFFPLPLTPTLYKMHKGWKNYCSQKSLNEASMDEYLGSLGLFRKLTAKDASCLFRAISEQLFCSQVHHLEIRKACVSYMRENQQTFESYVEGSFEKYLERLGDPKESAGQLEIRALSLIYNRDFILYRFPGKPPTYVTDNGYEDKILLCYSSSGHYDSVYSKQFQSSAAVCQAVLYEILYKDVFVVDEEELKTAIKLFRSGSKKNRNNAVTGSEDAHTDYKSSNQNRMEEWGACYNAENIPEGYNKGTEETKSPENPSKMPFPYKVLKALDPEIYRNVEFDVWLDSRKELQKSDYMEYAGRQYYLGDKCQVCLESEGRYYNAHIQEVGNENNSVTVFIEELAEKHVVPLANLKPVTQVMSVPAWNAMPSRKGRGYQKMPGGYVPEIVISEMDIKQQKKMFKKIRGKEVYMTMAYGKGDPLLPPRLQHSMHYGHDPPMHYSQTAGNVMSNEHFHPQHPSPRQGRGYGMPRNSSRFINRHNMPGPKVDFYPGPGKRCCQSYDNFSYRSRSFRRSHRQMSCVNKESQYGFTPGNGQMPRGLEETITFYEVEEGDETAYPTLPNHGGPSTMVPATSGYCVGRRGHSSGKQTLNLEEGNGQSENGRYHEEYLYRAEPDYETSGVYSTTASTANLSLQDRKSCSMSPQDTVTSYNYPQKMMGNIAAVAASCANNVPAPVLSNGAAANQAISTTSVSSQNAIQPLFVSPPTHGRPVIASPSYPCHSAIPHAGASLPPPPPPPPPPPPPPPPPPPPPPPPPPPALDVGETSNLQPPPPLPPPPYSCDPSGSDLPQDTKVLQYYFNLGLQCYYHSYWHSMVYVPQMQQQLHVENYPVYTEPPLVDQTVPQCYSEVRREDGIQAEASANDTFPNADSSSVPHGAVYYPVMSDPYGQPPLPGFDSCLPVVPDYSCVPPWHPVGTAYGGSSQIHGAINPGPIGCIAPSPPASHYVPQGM
Briefly: log2 ratio of Biotin-Ahx-Ub-VS probe labelling (fragment/DMSO); higher = less target engagement (more negative = stronger competition), active = hit call of the paper (q ≤ 0.05, log2 ratio ≤ -1). As to conditions: compound concentration: 200 uM; treatment time: 3 h. Put shortly: (§1)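 Fragment (200 µM) or vehicle was incubated for 3 h with triplicate HEK293T lysate samples of 495 µg, which were then treated with Biotin-Ahx-Ub-VS at 0.5 µM final for 1 h. Labelled DUBs were enriched on NeutrAvidin, digested with LysC and trypsin, and analysed by diaPASEF LC-MS/MS. Values are average log2 fragment/vehicle ratios from an unpaired t-test on global-median-normalised Spectronaut label-free quantities, using proteins with ≥2 unique peptides.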

The target of the next experiment is ATXN3 (UniProt P54252). Described as above. The following applies: compound concentration: 200 uM; treatment time: 3 h. The method in brief:
as §1

The target in another experiment is T3, BAP1 (UniProt Q92560).
T3 sequence (whole entry): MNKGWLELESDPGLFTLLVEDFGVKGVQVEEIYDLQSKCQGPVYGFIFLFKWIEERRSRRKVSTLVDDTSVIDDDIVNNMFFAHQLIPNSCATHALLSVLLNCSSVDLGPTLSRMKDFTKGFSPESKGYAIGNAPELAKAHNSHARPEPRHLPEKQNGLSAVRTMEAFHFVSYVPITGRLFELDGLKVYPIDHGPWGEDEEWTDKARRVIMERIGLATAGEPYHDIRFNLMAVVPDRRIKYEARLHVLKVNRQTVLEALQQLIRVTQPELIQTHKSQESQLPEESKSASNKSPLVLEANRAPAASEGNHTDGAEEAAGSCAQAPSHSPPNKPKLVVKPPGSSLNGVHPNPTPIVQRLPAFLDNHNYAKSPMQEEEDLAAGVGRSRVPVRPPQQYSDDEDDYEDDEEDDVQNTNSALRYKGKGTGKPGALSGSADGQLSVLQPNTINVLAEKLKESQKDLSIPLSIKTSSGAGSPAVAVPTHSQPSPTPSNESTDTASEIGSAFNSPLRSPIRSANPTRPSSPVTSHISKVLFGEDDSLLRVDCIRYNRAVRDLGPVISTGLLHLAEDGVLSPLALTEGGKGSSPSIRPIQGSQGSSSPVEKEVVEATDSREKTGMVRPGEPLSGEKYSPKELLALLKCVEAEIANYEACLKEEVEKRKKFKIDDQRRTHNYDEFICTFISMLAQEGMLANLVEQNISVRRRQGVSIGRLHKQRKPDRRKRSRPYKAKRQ
The description is as above. The following applies: compound concentration: 200 uM; treatment time: 3 h. The method in brief:
as §1

The next experiment addresses EIF3F (UniProt O00303). The description is as above. The following applies: compound concentration: 200 uM; treatment time: 3 h. Put shortly: as §1
The target in a further experiment is EIF3H (UniProt O15372). The experiment is described as above. The following applies: compound concentration: 200 uM; treatment time: 3 h. The method in brief: as §1
The next experiment has as its target T4, FAM105A (UniProt Q9NUU6).
T4 sequence (whole entry): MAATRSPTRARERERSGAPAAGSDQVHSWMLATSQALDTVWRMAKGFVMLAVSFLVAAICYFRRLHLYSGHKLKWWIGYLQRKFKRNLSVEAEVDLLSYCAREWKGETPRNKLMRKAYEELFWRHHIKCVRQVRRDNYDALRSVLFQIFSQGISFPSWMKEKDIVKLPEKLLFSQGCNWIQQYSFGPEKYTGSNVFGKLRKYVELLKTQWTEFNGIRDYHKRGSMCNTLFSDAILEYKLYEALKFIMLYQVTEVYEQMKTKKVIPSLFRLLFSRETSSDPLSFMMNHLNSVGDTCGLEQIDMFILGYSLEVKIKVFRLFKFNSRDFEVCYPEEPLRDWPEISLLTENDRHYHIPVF
Described as above. The following applies: compound concentration: 200 uM; treatment time: 3 h. Put shortly:
as §1

The target of a further experiment is OTUB1 (UniProt Q96FW1). The experiment is described as above. As to conditions: compound concentration: 200 uM; treatment time: 3 h. The method in brief: as §1
For a further experiment, the target named is T5, OTUD4 (UniProt Q01804).
T5 sequence (whole entry): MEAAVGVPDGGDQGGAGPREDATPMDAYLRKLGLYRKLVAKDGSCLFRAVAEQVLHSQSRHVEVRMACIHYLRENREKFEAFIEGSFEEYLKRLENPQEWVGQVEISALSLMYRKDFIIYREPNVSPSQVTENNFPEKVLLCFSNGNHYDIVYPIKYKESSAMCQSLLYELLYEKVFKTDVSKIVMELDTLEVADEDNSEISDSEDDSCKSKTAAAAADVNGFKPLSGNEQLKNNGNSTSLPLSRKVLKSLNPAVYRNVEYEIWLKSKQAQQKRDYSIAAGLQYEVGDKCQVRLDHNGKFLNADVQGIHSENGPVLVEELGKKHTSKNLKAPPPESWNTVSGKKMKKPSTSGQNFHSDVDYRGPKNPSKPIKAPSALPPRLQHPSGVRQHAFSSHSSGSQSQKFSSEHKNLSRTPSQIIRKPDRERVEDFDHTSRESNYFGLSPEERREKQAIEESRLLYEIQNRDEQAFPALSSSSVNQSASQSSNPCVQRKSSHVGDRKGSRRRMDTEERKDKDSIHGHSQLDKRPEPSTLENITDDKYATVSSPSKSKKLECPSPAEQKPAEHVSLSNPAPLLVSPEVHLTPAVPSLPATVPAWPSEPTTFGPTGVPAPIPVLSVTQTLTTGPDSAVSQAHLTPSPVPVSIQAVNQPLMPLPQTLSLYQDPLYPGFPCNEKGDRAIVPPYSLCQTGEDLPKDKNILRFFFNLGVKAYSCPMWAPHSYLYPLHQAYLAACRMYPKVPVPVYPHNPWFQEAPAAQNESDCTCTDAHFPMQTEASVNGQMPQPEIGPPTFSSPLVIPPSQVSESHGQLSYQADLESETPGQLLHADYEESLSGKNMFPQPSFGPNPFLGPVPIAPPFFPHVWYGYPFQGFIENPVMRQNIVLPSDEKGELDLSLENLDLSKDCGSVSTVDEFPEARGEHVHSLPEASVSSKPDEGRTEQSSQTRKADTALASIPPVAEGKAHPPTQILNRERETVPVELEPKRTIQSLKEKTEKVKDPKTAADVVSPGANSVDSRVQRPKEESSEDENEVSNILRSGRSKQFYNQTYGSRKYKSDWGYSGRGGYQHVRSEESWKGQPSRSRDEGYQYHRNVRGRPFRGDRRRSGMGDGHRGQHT
Described as above. As to conditions: compound concentration: 200 uM; treatment time: 3 h. Put shortly:
as §1

The target of the next experiment is T6, OTUD5 (UniProt Q96G74).
T6 sequence (whole entry): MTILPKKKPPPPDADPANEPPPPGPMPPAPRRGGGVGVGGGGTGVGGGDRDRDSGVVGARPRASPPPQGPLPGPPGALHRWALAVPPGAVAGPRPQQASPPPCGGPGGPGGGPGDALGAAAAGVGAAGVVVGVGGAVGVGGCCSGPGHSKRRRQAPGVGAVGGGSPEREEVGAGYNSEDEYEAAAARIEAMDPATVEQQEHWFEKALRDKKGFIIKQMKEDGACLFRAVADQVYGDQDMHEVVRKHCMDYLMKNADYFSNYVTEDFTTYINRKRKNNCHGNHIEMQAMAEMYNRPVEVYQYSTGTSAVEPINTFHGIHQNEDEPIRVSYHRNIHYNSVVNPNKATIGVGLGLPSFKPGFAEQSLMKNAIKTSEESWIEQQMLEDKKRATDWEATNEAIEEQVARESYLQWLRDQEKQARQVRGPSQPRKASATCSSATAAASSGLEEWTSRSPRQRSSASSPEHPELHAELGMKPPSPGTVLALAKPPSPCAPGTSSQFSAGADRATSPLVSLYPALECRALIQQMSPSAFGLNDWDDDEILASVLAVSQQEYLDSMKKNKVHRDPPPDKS
The description is as above. The following applies: compound concentration: 200 uM; treatment time: 3 h. Put shortly: as §1

Values without a mark were called inactive.

EIF3F, sequence (O00303 whole entry): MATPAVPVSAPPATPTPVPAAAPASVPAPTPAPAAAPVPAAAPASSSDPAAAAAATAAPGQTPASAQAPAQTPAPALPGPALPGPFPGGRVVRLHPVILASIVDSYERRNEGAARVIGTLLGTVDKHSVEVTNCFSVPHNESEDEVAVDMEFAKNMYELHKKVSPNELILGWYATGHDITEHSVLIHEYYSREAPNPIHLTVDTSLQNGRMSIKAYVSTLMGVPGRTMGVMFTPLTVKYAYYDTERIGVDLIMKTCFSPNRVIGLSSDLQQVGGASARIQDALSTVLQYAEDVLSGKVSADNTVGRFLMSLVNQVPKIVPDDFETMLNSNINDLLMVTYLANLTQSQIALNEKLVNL
ATXN3, sequence (P54252 whole entry): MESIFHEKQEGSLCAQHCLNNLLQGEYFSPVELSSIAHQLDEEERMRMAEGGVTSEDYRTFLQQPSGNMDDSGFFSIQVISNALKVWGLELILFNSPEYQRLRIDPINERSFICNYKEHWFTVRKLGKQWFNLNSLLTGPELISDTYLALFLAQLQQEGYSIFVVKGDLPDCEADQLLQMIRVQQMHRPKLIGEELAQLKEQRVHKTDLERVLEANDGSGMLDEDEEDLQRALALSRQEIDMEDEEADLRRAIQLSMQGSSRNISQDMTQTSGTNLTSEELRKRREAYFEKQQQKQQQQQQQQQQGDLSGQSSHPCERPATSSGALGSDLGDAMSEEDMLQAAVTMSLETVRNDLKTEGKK
EIF3H, sequence (O15372 whole entry): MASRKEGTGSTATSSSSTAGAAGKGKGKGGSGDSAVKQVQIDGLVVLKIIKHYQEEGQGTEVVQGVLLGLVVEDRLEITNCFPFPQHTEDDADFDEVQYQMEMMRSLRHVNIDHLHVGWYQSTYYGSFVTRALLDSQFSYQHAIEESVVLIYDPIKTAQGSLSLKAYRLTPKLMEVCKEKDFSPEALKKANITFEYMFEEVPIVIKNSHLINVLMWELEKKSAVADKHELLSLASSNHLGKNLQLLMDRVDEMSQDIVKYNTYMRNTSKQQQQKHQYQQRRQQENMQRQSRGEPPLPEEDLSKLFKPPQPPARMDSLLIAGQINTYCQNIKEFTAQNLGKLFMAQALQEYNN
OTUB1, sequence (Q96FW1 whole entry): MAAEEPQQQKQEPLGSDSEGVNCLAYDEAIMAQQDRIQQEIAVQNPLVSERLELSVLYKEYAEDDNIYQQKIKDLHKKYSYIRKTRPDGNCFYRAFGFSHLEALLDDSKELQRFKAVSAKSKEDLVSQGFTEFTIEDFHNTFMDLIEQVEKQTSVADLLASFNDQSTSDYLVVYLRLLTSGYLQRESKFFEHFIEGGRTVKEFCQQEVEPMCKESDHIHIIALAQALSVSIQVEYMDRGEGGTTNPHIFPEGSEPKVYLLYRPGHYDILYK

Regarding `O=C(CCl)N[C@@H]1CCCc2ccccc21`, the “log2 ratio of Biotin-Ahx-Ub-VS probe labelling” value (“log2 ratio” below) is -0.208 in the experiment with USP38 (compound concentration: 0.78uM); -0.105 with USP38 (compound concentration: 1.56uM); -0.116 in the experiment with USP38 (compound concentration: 3.13uM); -0.253 with USP38 (compound concentration: 6.25uM); -0.127 with USP38 (compound concentration: 12.5uM); -0.107 in the experiment with USP38 (compound concentration: 25uM). The results for the “log2 ratio” value with USP38 (compound concentration: 50uM), with USP38 (compound concentration: 100uM) and with USP38 (compound concentration: 200uM) were -0.0917, -0.166 and -0.233, respectively.

In the case of `COc1ccccc1C(C)NC(=O)CCl` (stereo not drawn), the “log2 ratio” value with ALG13 was -0.0378; in the experiment with ATXN3 it was -0.0967; with BAP1, -2.35 (active); in the experiment with EIF3F, -0.185; with EIF3H, -0.0831; with FAM105A, -0.0799. The “log2 ratio” value with OTUB1 is -0.298; with OTUD4 it was -0.393; in the experiment with OTUD5, -0.514.
